Experimental data: PubChem BioAssay AID1573 (National Center for Advancing Translational Sciences (NCATS), 2009)
Records with an inconclusive call do not appear. Calls of active or inactive are those of the source. The call rests on the fitted dose curve; in most records, active means well fitted inhibition curve with a large enough effect; inconclusive means small, poorly fitted or top-dose-only effect; inactive means no such curve, though single readings can be large or run the other way.

Each molecule was assayed against Thyroid hormone receptor beta (Homo sapiens) (UniProt P10828) (assay: Concentration Response Confirmation Assay for Inhibitors of the Interaction of Thyroid Hormone Receptor and Steroid Receptor Coregulator 2). Details: TRb LBD + Texas Red SRC2 peptide, fluorescence polarization, 5 h; series mostly up to 92.2 µM.
Chain of Thyroid hormone receptor beta (Homo sapiens) (P10828 whole entry, looked up, the tested form may be a part): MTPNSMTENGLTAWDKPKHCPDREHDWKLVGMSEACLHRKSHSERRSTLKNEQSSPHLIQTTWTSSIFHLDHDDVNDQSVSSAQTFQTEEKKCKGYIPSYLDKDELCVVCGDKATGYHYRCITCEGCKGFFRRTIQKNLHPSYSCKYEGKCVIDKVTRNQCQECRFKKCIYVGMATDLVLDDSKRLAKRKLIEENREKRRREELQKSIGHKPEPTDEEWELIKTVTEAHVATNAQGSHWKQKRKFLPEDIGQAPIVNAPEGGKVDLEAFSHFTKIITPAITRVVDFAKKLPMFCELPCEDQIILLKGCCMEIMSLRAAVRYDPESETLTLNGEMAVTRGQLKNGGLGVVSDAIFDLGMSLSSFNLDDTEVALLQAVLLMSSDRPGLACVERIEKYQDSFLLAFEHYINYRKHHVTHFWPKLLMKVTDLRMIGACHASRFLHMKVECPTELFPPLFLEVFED
Text: NIH Molecular Libraries Probe Production Network [MLPCN] NIH Chemical Genomics Center [NCGC] MLPCN Grant: DK058080 Assay Provider: R. Kip Guy, St. Jude Children's Research Hospital NCGC Assay Overview: Thyroid receptor (TR) regulates many homeostatic processes including basal metabolism, cardiovascular function, body weight, and lipid trafficking. TR modulators are potential therapeutics for obesity and hyperlipidemias but current thyroid analogs have undesirable side effects, particularly cardiac stimulation. To identify inhibitors that specifically prevent the interaction of TR with the steroid receptor coregulator 2 (SRC2), a fluorescence polarization assay was screened. This assay detects interaction of the ligand-binding domain of human TRb with a Texas Red labeled SRC2 peptide, corresponding to a 20 amino acid region of the nuclear receptor interaction domain (Arnold et al., 2006). Small molecule inhibitors that block the interaction of TR and SRC2 are detected by a decrease in fluorescence polarization. This assay is a confirmation assay for AID 1469. Arnold, L. A.; Estebanez-Perpina, E.; Togashi, M.; Shelat, A.; Ocasio, C. A.; McReynolds, A. C.; Nguyen, P.; Baxter, J. D.; Fletterick, R. J.; Webb, P.; Guy, R. K. A high-throughput screening method to identify small molecule inhibitors of thyroid hormone receptor coactivator binding. Sci STKE 2006, p 13.
NCGC Assay Protocol Summary: For screening, 5 uL/well 0.6 uM TRb and 20 nM SRC2 Texas Red in protein buffer (20mM Tris hydrochloride, 100mM NaCl, 10% glycerol, 1mM EDTA, 0.01% NP-40, 1mM DTT, 1uM T3 and 5% DMSO) was dispensed into black solid 1536-well plates (Grenier) using a solenoid-based dispenser. […] The plates were read by an Envision (Perkin Elmer) to detect fluorescence polarization of SRC2 Texas Red (555 nm excitation and 632 nm emission). […] Keywords: NIH Roadmap, MLPCN, MLI, MLSMR, qHTS, NCGC, qHTS, thyroid hormone receptor, steroid receptor coactivator, fluorescence polarization

Compound	Potency
COP(=S)(OC)Oc1ccc([N+](=O)[O-])cc1	25.1 µM (active)
CCn1nc(-c2cccs2)nc2c(=O)n(C)c(=O)nc1-2	inactive
CN1CC[C@@]2(C)c3cc(O)ccc3N(C)C2O1 (stereo partly drawn)	25.1 µM (active)
